Results as given in PubChem BioAssay (NCI).
Compounds without any hit were thinned out: in the full panel of roughly 83,000, 20% have a hit.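 Cells were grown in 96-well plates and exposed to the test compound at a single concentration for 48 hours; results are reported as percent growth, with values below 10 considered active.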 A number with no mark means an inactive call. The source made the active and inactive calls.

What was measured:
Assay in all cases: NCI-60 one-dose screen, 48 h (100 = growth as untreated, 0 = no growth, -100 = all killed)
Conditions in all cases: 10 µM unless noted
SK-MEL-2 melanoma = system: SK-MEL-2 melanoma
SN12C renal = system: SN12C renal
UO-31 renal = system: UO-31 renal
TK-10 renal = system: TK-10 renal
ACHN renal = system: ACHN renal
CAKI-1 renal = system: CAKI-1 renal
A498 renal = system: A498 renal
CCRF-CEM leukemia = system: CCRF-CEM leukemia
MOLT-4 leukemia = system: MOLT-4 leukemia
SR leukemia = system: SR leukemia
OVCAR-8 ovarian = system: OVCAR-8 ovarian
OVCAR-5 ovarian = system: OVCAR-5 ovarian
OVCAR-4 ovarian = system: OVCAR-4 ovarian
SK-OV-3 ovarian = system: SK-OV-3 ovarian
IGROV1 ovarian = system: IGROV1 ovarian
OVCAR-3 ovarian = system: OVCAR-3 ovarian
HS 578T breast = system: HS 578T breast
NCI/ADR-RES ovarian = system: NCI/ADR-RES ovarian
RPMI-8226 leukemia = system: RPMI-8226 leukemia

Row | Compound | growth (SK-MEL-2 melanoma) | growth (SN12C renal) | growth (UO-31 renal) | growth (TK-10 renal) | growth (ACHN renal) | growth (CAKI-1 renal) | growth (A498 renal) [%] | growth (CCRF-CEM leukemia) | growth (MOLT-4 leukemia) | growth (SR leukemia) | growth (OVCAR-8 ovarian) | growth (OVCAR-5 ovarian) [%] | growth (OVCAR-4 ovarian) | growth (SK-OV-3 ovarian) | growth (IGROV1 ovarian) [%] | growth (OVCAR-3 ovarian) | growth (HS 578T breast) | growth (NCI/ADR-RES ovarian) [%] | growth (RPMI-8226 leukemia)
1 | O=[N+]([O-])c1cccc(C2CC(c3ccccc3)=Nc3ccccc3S2)c1 (stereo unspecified) | 95.4% | 95.5% | 59.7% | 124% | 90.9% | 91.6% | 96.3 | 22.6% | 64.2% | -40.3% (active) | 61.9% | 109 | 81.7% | 97.7% | 91.8 | 88% | 95.9% | 98.3 | –
2 | Cc1noc(C)c1-c1cc(O)cc(C(O)c2ccccc2)c1 (stereo unspecified) | 60.4% | 74.5% | 16.9% | 12.6% | 60.6% | 23.8% | – | 46.7% | 58.8% | 27.1% | 38.6% | 73.3 | 32.5% | 43.7% | 46 | 46.7% | 33.7% | 59.2 | 14.9%
3 | O=C(O)C(O)C(O)C(=O)O.[NH-]C1CCCCC1[NH-].[Pt+2] (stereo unspecified) | 109% | 106% | 97.9% | 113% | 101% | – | 125 | 112% | 105% | 117% | – | 108 | 106% | 105% | 106 | 107% | 109% | 107 | 110%
4 | COc1cccc2c1C(=O)c1c(O)c3c(c(O)c1C2=O)C[C@@](O)(/C(C)=N/NC(=O)c1ccc(Cl)cc1)C[C@@H]3OC1CC(N)C(O)C(C)O1 (stereo partly specified) | -81.1% (active) | 5.79% (active) | -40.4% (active) | -23.2% (active) | -36.3% (active) | -53.2% (active) | – | -10.8% (active) | -31.3% (active) | -34.1% (active) | -49.9% (active) | 13.9 | -9.91% (active) | 5.07% (active) | – | -28.5% (active) | -28.4% (active) | 47.8 | -28.7% (active)
5 | CCOC(=O)CC(C)=N | 111% | 103% | 98.5% | – | 109% | 111% | – | 118% | 106% | 120% | 108% | 107 | 100% | 111% | 132 | 112% | 107% | 112 | 113%
6 | O=C(/C=C/c1ccc(B(O)O)cc1)/C=C/c1ccc(B(O)O)cc1 | 110% | 57.5% | -72.3% (active) | 99.3% | 86.8% | – | – | 25% | 51% | 8.8% (active) | 72.2% | 92.8 | – | 46.8% | – | 27.8% | 4.54% (active) | 91.7 | -23.5% (active)
7 | COc1ccc(C(=O)c2sc3nc4c(c(C(F)(F)F)c3c2N)CN(C(C)=O)CC4)cc1OC | – | 93.7% | 46.3% | 86% | 79.1% | 80% | 58.1 | 82.6% | 79.2% | 79.4% | 80.9% | 89.3 | 85.8% | 87.2% | 98.2 | 95.9% | 81.6% | 84.7 | 57.1%
8 | Cc1ccn2c(-c3csc(Nc4cccc(O)c4)n3)c(C)nc2c1 | 24.2% | 20.8% | 40.4% | 57.2% | 26% | 80.6% | 64.7 | 23.7% | -7.6% (active) | -24.8% (active) | 40.1% | 38.5 | 36.7% | -25.2% (active) | 14.1 | -14% (active) | 19.2% | 14.4 | –
9 | CC1(C)OCC2OC3(C(=O)O)OC(C)(C)OC3C2O1 (stereo unspecified) | 105% | 106% | 94.2% | 102% | 103% | 103% | – | 108% | 97.9% | 101% | – | 106 | 118% | 101% | 106 | 99.2% | 102% | 107 | 117%
10 | Nc1cc2nc3ccccc3sc-2cc1=O | 89.4% | 60.7% | 42.8% | 137% | 65.5% | 56.3% | 106 | 18.4% | 61.4% | 2.91% (active) | 64.4% | 94.2 | 73.3% | 90.8% | 54.7 | 65.2% | 85.1% | 81.1 | –
11 | COc1ccc2nc3cc(Cl)ccc3c(N3CCN(c4nccc(NCc5ccccc5)n4)CC3)c2c1 | – | 76% | 45.9% | 62.6% | 68.5% | 62.2% | 28.8 | 0.798% (active) | 5.21% (active) | 20.9% | 71.4% | 106 | 67.3% | 98.1% | 92 | 63.3% | 83.3% | 78.5 | 63.2%
12 | Cc1ccc(Nc2c(C(N)=O)cnc3ccc(-c4csc(N)n4)cc23)cc1 | 110% | 108% | 88.7% | 96.2% | 84.7% | – | 73.3 | – | 95.3% | 94.8% | 101% | 99.6 | 87% | 108% | 89.3 | 108% | 92.9% | 96.4 | 100%
13 | Cl/C(=N\Nc1ccccc1)c1ccccc1 | 96.6% | 93.2% | 72.8% | 96.8% | 92.5% | 67.3% | – | 89.4% | 80.1% | 123% | 75.8% | 99.1 | 92.1% | 89.4% | 85.6 | 91.4% | 108% | 82.9 | –
14 | CCCCCCCCCCCCS(=O)CC(C)O (stereo unspecified) | 112% | 106% | 95.3% | 125% | 105% | 110% | – | 101% | 96.7% | 110% | 103% | 103 | 101% | 102% | 120 | 120% | 101% | 117 | 98.6%
15 | Cc1csc2ccc(Cl)cc12 | 99.7% | 93.1% | 81.6% | 99.4% | 95.5% | 96.9% | 119 | 108% | 112% | – | – | 102 | 98.1% | 96.5% | 104 | 111% | 104% | 103 | 109%
16 | CCOC(=O)c1ccc2c(c1)nc(/C=C/c1ccc(Cl)cc1)n2-c1cc(C(C)(C)C)[nH]n1 | 79.6% | 74.6% | 46.8% | 60% | 23.8% | 92.3% | 58.7 | – | -2.76% (active) | 52.2% | 38.5% | 110 | 38.3% | 43.3% | 15.4 | 22.2% | 51.3% | 68 | 52.3%
17 | COc1ccc(/C=C2\N=C3Sc4cc(Cl)ccc4C(=O)N3C2=O)cc1 | – | 96.3% | 65% | 107% | 92.1% | 73.8% | 108 | 93.4% | 93.6% | 88.4% | 94.6% | 98.1 | 103% | 98.1% | 107 | 104% | 102% | 106 | 101%
